# Screening data (PubChem BioAssay)
# The full list was thinned out, with hits kept by preference.
# Ba CapD inh – inhibitors of Bacillus anthracis CapD enzyme. z-score (no concentration beside the values). AID 492967. actives 0.23% (n = 140,000). purified CapD enzyme, fluorescence intensity read-out; hits give low values; in the data active = z-score mostly below about -2.9, no sharp cut-off; inactive = mostly above about -1.9
# * hit, by the source's call.
SMILES,Ba CapD inh
CCCCOC(=O)c1ccc(-c2n[nH]c(=O)c3ccccc23)cc1,-0.38
CC(=O)NCCn1c(SCC(=O)Nc2ccccc2Cl)nc2ccccc2c1=O,-0.22
COc1cc(C=C(C#N)C#N)ccc1O,-4.3*
COc1ccc(/C=C(\C#N)C(N)=O)cc1OC,-2.3
CCOC(=O)c1c(C)n(-c2ccc(C)cc2C)c2ccc(OC(=O)/C=C/c3ccccc3)cc12,0
Cc1ccc2nc(NC(=O)c3ccc(-c4ccccc4)cc3)sc2c1,-0.62
COC(=O)C(=C/C=C/N1CCCCC1)C(=O)OC,-4.8*
CSC(=CC(=O)c1ccco1)SC,-2.2
O=C(c1cc(-c2ccco2)on1)N(C1CCCCC1)C1CCCCC1,9.6
O=C(c1ccc(Cl)cc1)N1CCSC1=S,-3.5*
CCCS(=O)(=O)N1CCN(c2ccc(OC)cc2)CC1,-0.68
O=C(Nc1ncnc2sc3c(c12)CCCC3)c1ccc(F)cc1,0.5
CC(C)c1ccc(C2=CC(=O)C=CC2=O)cc1,5.7
O=C(c1cccc(C(F)(F)F)c1)N(CCSCc1cc2cccc3c2n(c1=O)CCC3)Cc1ccccn1,0.17
COC(=O)CNC(=O)c1ccccc1,0.05
O=C1NN(c2ccc(Cl)c(Cl)c2)C(=O)/C1=C/C=C/c1ccco1,-0.61
O=C(O)c1ccc(NC2OC(CO)C(O)C2O)cc1 (centres undefined),-6.5*
COc1cc(OC)cc(C2SC(N)=C(C#N)C(N)=C2C#N)c1 (centres undefined),-0.59
CCN1CCN(C(=O)c2nc(-c3cccnc3)no2)CC1,-0.56
CCCCCCC(=O)Nc1cccc(C(=O)N/N=C/c2cc(Br)cc([N+](=O)[O-])c2O)c1,-1
COC(=O)C(=C/C=C/c1cccs1)C(=O)OC,-3.2
CON(C)C(=O)c1ccc(C(C)(C)C)cc1,0.24
Cc1csc2sc(COC(=O)c3cc(C(F)(F)F)cc(C(F)(F)F)c3)c(C)c12,0.16
CC1CC(C)CN(C(=O)c2cccs2)C1 (centres undefined),0.025
CCN(Cc1nc(-c2ccc(OC)cc2)no1)S(=O)(=O)c1c(C)cc(C)cc1C,-0.85
SMILES,Ba CapD inh
CC(N=CC1=C(O)CNC1=O)c1ccccc1 (centres undefined),-0.04
COc1ccc(Cl)cc1NC(=O)Cn1ncc2ccccc21,-1.4
CCOC(=O)C1=C(CC)NC2=C(C(=O)CCC2)C1c1ccccc1OCC (centres undefined),1.4
C/C(=C\C(=O)c1ccc(C)o1)Nc1ccc(C(=O)O)cc1C,-4*
O=C(O)CCC(=O)N1CCc2cc(S(=O)(=O)NCc3ccccc3)ccc21,-1.6
CC(=O)Nc1ncnc2sc3c(c12)CCCC3,-8.8*
CSC1=N/C(=C/c2ccco2)C(=O)N1,-2.9
N#CC1=C(N)OC(C2CC2)=C(C#N)C1c1cccs1 (centres undefined),2.5
CCOc1ccc(-c2cc(C(=O)NCc3ccncc3)c3ccccc3n2)cc1,33
CN(C)/C=C/C=C1\CCCC1=O,-9*
CN(CCO)c1cc(N2CCCCCC2)c2nonc2c1[N+](=O)[O-],-2.7
CN1C(=O)/C(=C\C(=O)c2cccs2)c2ccccc21,-0.22
Cc1cc(=O)oc(C)c1C(=O)NCc1c(F)cc(F)cc1F,-5.9*
Cc1cc(C(=O)O)c(C)n1-c1ccc(Cl)cc1,-0.14
Cc1cc(C(F)(F)F)c2c(n1)sc1c(O)cc(=O)[nH]c12,5.8
CC(C)CCNC(=O)C1CCCN(S(=O)(=O)N2CCOCC2)C1 (centres undefined),1
Cc1ccc(C)n1-c1ccc(C(=O)O)c(C(=O)O)c1,-8.4*
CC(=O)N(C(C)=O)c1cc(C(=O)O)ccc1Sc1ccc(Br)cc1,-11*
O=C1CC(=O)c2c1cccc2[N+](=O)[O-],-2.2
CCN(C(=O)CCn1c(=O)sc2ccccc21)c1ccccc1,-0.05
O=[N+]([O-])c1cccc(S(=O)(=O)n2c(SCc3ccc(Cl)cc3)nc3ccccc32)c1,0.34
C=CCNC(=O)c1cc(-c2ccc(Cl)cc2)on1,-0.16
CCCN1C/C(=C/c2ccsc2)C(=O)/C(=C/c2ccsc2)C1,-4.7*
O=C1NC(=O)C(=Cc2ccc(OCc3ccc(C(=O)O)cc3)c(Br)c2)C(=O)N1,-0.22
CCOc1ccccc1N/C(SCc1ccc(OC(F)(F)F)cc1)=C(/C#N)C(=O)NCc1ccccc1,0.005
SMILES,Ba CapD inh
Cc1ccc(-c2nc(S(=O)(=O)c3ccc(C)cc3)c(N(C)C)o2)cc1,-0.24
CC(=O)Oc1ccc2c(c1)C(=O)c1cc(OC(C)=O)ccc1-2,0.08
CCC1CCCCN1C(=O)CSCc1ccc(Cl)cc1 (centres undefined),0.29
Cc1ccc(S(=O)(=O)c2nc(C)oc2N(C)C)cc1,-3*
CCOC(=O)N1CCC(NC(=O)c2nn(-c3ccc(C)cc3)c(=O)c3c2c2ccccc2n3C)CC1,0.51
N#CC1=C(N)OC(c2ccccc2)=C(n2cncn2)C1c1ccc(Br)cc1 (centres undefined),0.32
CC1(C)OC(=O)C(=Cc2cccs2)C(=O)O1,-0.63
O=C1NC(=S)NC(=O)C1=C/C=C/c1ccco1,-11*
O=C(NC1CCCC1)c1cc(-c2ccc(O)cc2)on1,-1.1
CC(C)(C)C1(C)OC(=O)C(=Cc2ccc(Br)o2)C(=O)O1 (centres undefined),-5.1*
Cc1cc(=O)oc(C)c1C(=O)NCCCN1CCN(c2ccc(F)cc2)CC1,-0.7
O=C(CSc1nnc2c(n1)-c1cccc3cccc-2c13)Nc1ccccc1[N+](=O)[O-],1.6
CCc1nc(C)ccc1OCC(N)=O,0.37
C=CCc1ccc(O)c(OC)c1,-10*
Cc1cc(C)cc(C(=O)NCCCN2CCOCC2)c1,0.67
CSC(SC)=C(C#N)C(=O)c1cccc(C)c1,-1.5
CCCCN(CC)C(=O)c1cc2cc3ccc(C)cc3nc2o1,0.34
Cc1ccc(C)n1-c1sccc1C(=O)CC#N,0.39
O=C(O)CCCCc1cccs1,1.4
O=C(Nc1ccc(Br)cc1C(=O)c1ccccc1)c1cc2cc([N+](=O)[O-])ccc2s1,-1.2
Cc1ccc(S(=O)(=O)CCc2nc(S(=O)(=O)c3ccc(C)cc3)c(N(C)C)o2)cc1,-0.37
O=C(c1cc(F)cc2c1OCOC2)N1CCC(O)(c2ccc(Cl)cc2)CC1,-0.3
Cc1onc(-c2ccccc2Cl)c1-c1nc(-c2ccc(Br)cc2)no1,4.7
Cc1ccc2c(c1)-c1c(cnn1CC(=O)NC1CCCCC1C)CO2 (centres undefined),0
CCOc1ccccc1NC(=O)CSc1ccc(C)cc1,-0.005
SMILES,Ba CapD inh
Cn1c(-c2nonc2NC(=O)c2cccs2)nc2ccccc21,29
O=C1NC(=O)C2C1Sc1[nH]c(=O)sc1C2c1ccco1 (centres undefined),-4.1*
CCc1nc(C)ccc1OCC(=O)O,-5*
O=C(O)c1cccc(N2CCCC2)c1,76
Fc1ccc(-c2[nH]ncc2CN2CCN(Cc3ccccc3)CC2)cc1,-0.29
CC1=NN(c2ccc3c(S(=O)(=O)O)cc(S(=O)(=O)O)cc3c2)C(=O)C1,-6*
COc1ccc2c3c1CCCN3CCC2,3.1
CCC(C)C(=O)Nc1ccc(-c2nnc(-c3ccccc3)o2)cc1 (centres undefined),137
O=c1[nH]c(=S)c2c(n1N1CCOCC1)CCC2,-5*
Cc1nc(SCC(=O)Nc2cccc(C(F)(F)F)c2)c2cnn(-c3ccccc3)c2n1,0.61
O=C(NCCC1=CCCCC1)OCC#Cc1ccccc1,-0.54
